Laboratory results reported in the supplement of paper PMC3334620.
The full ranking holds about 33,000 sequences; the median of “E-score (-0.5 to 0.5)” is about -0.054, and the highest 2% start at about 0.35. Many of the other results were omitted from the sample, so the highest values are more common in it than they were.

biological target: T1, Stb5 (UniProt P38699); assay: PBM E-score (8-mer binding enrichment) (E-score (-0.5 to 0.5)); higher = stronger / more preferred TF binding; settings: protein concentration: 200 nM; construct: GST-full length
T1 sequence: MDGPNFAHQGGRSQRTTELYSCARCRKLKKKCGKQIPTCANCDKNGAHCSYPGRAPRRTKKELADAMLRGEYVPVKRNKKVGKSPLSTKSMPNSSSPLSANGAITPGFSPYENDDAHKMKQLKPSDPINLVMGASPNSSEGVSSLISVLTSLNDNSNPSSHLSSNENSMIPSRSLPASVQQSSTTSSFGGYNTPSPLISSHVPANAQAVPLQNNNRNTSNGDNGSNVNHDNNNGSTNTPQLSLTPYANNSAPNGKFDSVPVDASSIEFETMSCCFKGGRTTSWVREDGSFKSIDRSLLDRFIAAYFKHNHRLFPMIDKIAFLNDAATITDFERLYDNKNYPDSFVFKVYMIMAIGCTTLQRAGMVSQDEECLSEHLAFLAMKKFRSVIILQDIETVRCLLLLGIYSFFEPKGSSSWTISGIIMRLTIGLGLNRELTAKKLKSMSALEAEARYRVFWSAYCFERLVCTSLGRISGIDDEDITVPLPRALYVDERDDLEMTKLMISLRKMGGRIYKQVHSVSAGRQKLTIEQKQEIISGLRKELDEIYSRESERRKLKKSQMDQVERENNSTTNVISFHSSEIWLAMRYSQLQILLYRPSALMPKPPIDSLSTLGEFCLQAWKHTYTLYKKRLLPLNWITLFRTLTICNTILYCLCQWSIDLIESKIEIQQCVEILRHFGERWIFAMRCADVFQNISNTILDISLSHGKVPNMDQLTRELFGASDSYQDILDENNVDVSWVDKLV
Procedure: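 Universal 'all 10-mer' protein binding microarrays (Agilent AMADID 015681) probed with GST-tagged S. cerevisiae TFs (full-length or DBD) made by in vitro transcription/translation (PURExpress), about 100-200 nM. Bound TF was detected with fluorescent anti-GST. Each ungapped 8-mer (which stands for itself and its reverse complement) is scored by the PBM enrichment score (E-score), a modified Wilcoxon-Mann-Whitney statistic from -0.5 to +0.5, computed with the Universal PBM Analysis Suite. Scale: above 0.35 generally sequence-specific binding.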

Sequence	PBM E-score
AAGGCCGC	0.441
AATCGGGG	0.372
AGACGGAC	0.331
ACCCGACG	0.287
AGCTGGTC	-0.26
CCCTGGCG	0.114
CTGCGGTA	0.254
AGCGGTTC	0.0808
AGCGGCAT	0.401
AACATCCG	0.359
ACGCCGCC	0.41
CTATATCC	0.187
AGGGTCTA	-0.0622
ATTGTCCA	-0.191
AAGCCCCG	0.431
CACCGGTC	0.337
GAACCGGC	0.213
GAGACCGA	0.257
ACACACCT	-0.0405
CTAATCCA	-0.106
AGAACTAA	0.0894
ACTGCGAC	0.202
ACCACCAT	-0.138
AGATTTTA	0.0159
AAGGCGCT	0.109

Sequence	PBM E-score
AACCCCAA	-0.0237
GAAACGTA	-0.0447
AATCCCAT	-0.042
ACGTCCGA	0.333
ATCCAAAT	-0.103
CTAACTCC	0.288
TCGACAAA	-0.183
GGTCTTAA	0.355
CCATTCTC	-0.126
CAAGAAGG	-0.193
CGGGTGTA	0.37
CAGTGCGC	-0.135
AATCCCCT	-0.165
CCGTCGTC	0.161
CACCGCTG	0.405
ATAAGACG	-0.111
GAGTCCCC	-0.12
AGGTGTGA	0.00067
CTCCCCGC	0.248
CTCCGGTA	0.316
CGTTCGGA	0.243
GCCCGTTA	0.228
CGGGGGAA	0.257
AATCGGTG	0.405
CGCGGTCC	0.356

Sequence	PBM E-score
GTCTTTTA	-0.0581
TAACCCGA	0.225
AATGCCGA	0.419
GCTAGTCC	0.0729
AGTCTGGA	0.00288
AACGGGTA	0.102
AATTCCTA	-0.258
AACGGACT	0.38
GGGGGTAA	0.248
AAATACTG	-0.0876
CTCCTGTC	-0.26
CAAAAGAG	-0.072
AAGGCGGA	0.292
GCACCACA	-0.0487
AAGCCGTC	0.243
CGGGACTA	0.451
ATGGACTC	-0.103
GACCATCA	0.0409
CGTATTAC	0.188
AGAGTCCC	0.0723
CCCGCTAA	0.261
CACCGATG	0.357
AATGCTGT	-0.0756
CGGCGGGA	0.347
GATGCCGA	0.332

Sequence	PBM E-score
ACTACCGG	0.279
CTGCGTCA	-0.121
GGTGAAGA	0.0224
AACCGACA	0.181
CCAGTGAG	-0.17
CGCATCTC	-0.00684
CGCTATTA	0.357
GCACTGGC	-0.0607
GGCGGGAA	0.287
GGGGGTCA	-0.125
GAGAGGCC	-0.0937
ACGGCCGT	0.226
GACACCGC	0.454
ACGGTTCG	0.0226
CTATGCGC	0.116
ACGGGGCC	0.221
TCGCTAGA	-0.243
CGGGCCTA	0.437
AGTCGGTG	0.385
CCATAACG	-0.0562
GGACAAAC	0.0886
ACGGCACC	0.175
AGCACCTA	-0.104
CACCGGCG	0.417
AACCCCGG	0.453

Sequence	PBM E-score
AGGTTCAC	-0.164
GCTGGCCC	-0.184
CTGCAGCC	-0.218
CCCTGTAA	-0.0001
GGTGATAA	0.415
ATTGGAAA	-0.0189
CGCGTTCC	0.0249
AACCGCTC	0.119
AATAGCAG	-0.0777
ATACTCCC	0.339
GGACGGAA	0.133
CGTGTCCC	-0.0774
GTGTCCGA	0.231
GCCGACGA	0.308
GACCGCCA	0.317
CCGCCCCG	0.409
ATTCCCGC	0.4
AGAGTCCT	-0.216
ACTGTATG	-0.0542
AGACCCGG	0.341
ACCCGACC	0.279
ACCGGTAC	0.397
ACCACCCT	-0.168
CAAAGTAG	-0.164
GCCGCTAA	0.296

Sequence	PBM E-score
AGAGTTAA	-0.131
TACCGGTA	0.36
AAAAAGAA	0.175
GCAGACTA	-0.158
CACCGGCA	0.377
GTGCGGTA	0.367
CATATCCG	0.15
AGCGGCCG	0.252
GATGATAA	0.0422
CCGTCGGC	0.377
GCACCGAA	0.358
CGCAATAC	-0.0062
GGGTTTAA	0.398
GCACAGAC	0.0491
GGTCGCGA	-0.0386
CGGCTCTC	-0.0773
CAACCGTC	-0.0245
TAAAACTA	-0.0104
ATGAACGA	-0.0854
ACTCGACT	-0.224
GGGCGGCA	0.323
AGCGCCCG	0.198
ATAGAATA	-0.0414
ATTGCCGC	0.351
CTCTTATC	-0.11

Sequence	PBM E-score
ATGCGACC	0.0704
CAGCGTAG	-0.0828
AAGCGGAG	0.252
ATAACACC	0.461
ATAAGGCG	-0.00531
TCACCCGA	0.089
ATTATACA	0.0217
GGCCGATA	0.266
GAGCTCGA	-0.257
CACCGTCC	0.407
GAGTCGGA	0.307
ACCCCGGG	0.392
CACCGCCG	0.405
GGCCTTAA	0.377
AGGAGCTA	-0.0145
ATTCCTTC	-0.0881
CGACCCGC	0.198
AAAACCCC	0.355
AGTCGTAG	-0.232
CTTCGCCA	0.0018
ATATGAAA	-0.119
ACCAGTGA	-0.215
AGTTCGGA	0.208
ATTCGCGG	0.171
TAGTGGCA	-0.0544

Sequence	PBM E-score
TAGTAGGA	-0.0819
GAGTCTGA	-0.308
CACATCCG	0.0898
GCCGCGGC	0.331
ACCCCGCG	0.367
CCTTGGTA	0.0875
ATCACCTC	0.0381
CCGGAGCC	0.182
AAACCGCT	0.0494
AACGGCGT	0.348
CACCGTCA	0.333
CGGGCGGC	0.308
CGCCTTAA	0.0389
ACGTCATC	-0.115
AAGAACTA	-0.0107
AGGGTTAC	-0.0791
GCCCGCCA	0.284
ATTCCGGA	0.115
CGCAAGGA	-0.0543
TCCAGAGA	-0.208
ACGGACAG	0.00554
CCACCGAA	0.117
CCCGCCCA	0.258
ATAAGGCC	0.359
AACGGGTG	0.155

Sequence	PBM E-score
CACTGCAA	-0.139
GGTACCGA	0.286
GCGACTCA	-0.156
CGGACTCC	0.231
ACTTAAAC	-0.0316
AAATGCCG	0.435
ACCGGACC	0.354
GGCGGTAC	0.361
AGCCCCGC	0.421
AATGACCG	0.365
AGCTCCTG	-0.18
CCCGACCG	0.355
CCCCCCGA	0.14
AGAAGCCT	-0.0816
ACCCATCG	0.1
TAGGTCCA	-0.0733
ACGGAGAC	0.272
ATTCGCCC	0.125
ACCCGTGC	-0.0288
CGCTCCGC	0.164
CCTATGCA	-0.158
AAAATCAC	-0.092
ATCGGCAT	0.363
